# Targets with a hit are over-represented here; the source holds about 7,900 in all. About 0.6% of all pairs of compound and target were hits.
# Key:
# Test in all cases: log2 fold change, soluble protein after heating vs DMSO (PISA); higher = thermal stabilisation; K562 cells, 10 uM, 30 min; active = over 0.2 and 3.5 SD of the protein, either way, in both replicates (recomputed)
# crizotinib = compound: C[C@@H](Oc1cc(-c2cnn(C3CCNCC3)c2)cnc1N)c1c(Cl)ccc(F)c1Cl [crizotinib]
# How it was run: (§1)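 Quantification of soluble protein used TMTpro 16plex LC-MS/MS, with channel sums equalised. Samples were the supernatant after 21,000xg for 90 min of pooled aliquots from K562 cells (2×10^6 cells/mL) treated with 10 μM compound for 30 min, heated for 3 min over 48°C-58°C, and extracted in PBS with 0.5% NP-40 at 4°C. Values, from duplicates, describe thermal stability against control samples on a log2 fold-change scale.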
# [1] = compound: C[C@@H]1COCCN1C2=NC(=NC(=C2)C3(CC3)S(=O)(=O)C)C4=C5C=CNC5=CC=C4
# How it was run: as §1
# [2] = compound: C[C@H](C1=CC=C(C=C1)C(=O)NC2=C3C=CNC3=NC=C2)N
# How it was run: as §1
# duvelisib = compound: C[C@H](Nc1ncnc2nc[nH]c12)c1cc2cccc(Cl)c2c(=O)n1-c1ccccc1 [duvelisib]
# How it was run: as §1
# gandotinib = compound: Cc1cc(Nc2cc(CN3CCOCC3)c3nc(C)c(Cc4ccc(Cl)cc4F)n3n2)n[nH]1 [gandotinib]
# How it was run: as §1
# tozasertib = compound: Cc1cc(Nc2cc(N3CCN(C)CC3)nc(Sc3ccc(NC(=O)C4CC4)cc3)n2)n[nH]1 [tozasertib]
# How it was run: as §1
# [3] = compound: Cc1cc(SCc2sc(-c3ccc(C(F)(F)F)cc3)nc2C)ccc1OCC(=O)O
# How it was run: as §1
# doramapimod = compound: Cc1ccc(-n2nc(C(C)(C)C)cc2NC(=O)Nc2ccc(OCCN3CCOCC3)c3ccccc23)cc1 [doramapimod]
# How it was run: as §1
# ispinesib = compound: Cc1ccc(C(=O)N(CCCN)[C@@H](c2nc3cc(Cl)ccc3c(=O)n2Cc2ccccc2)C(C)C)cc1 [ispinesib]
# How it was run: as §1
# [4] = compound: CS(=O)(=O)c1ccc(-c2cnc(N)c(C(=O)Nc3ccccc3)n2)cc1
# How it was run: as §1
# Chain of UniProt P49189 (P49189 whole entry, looked up): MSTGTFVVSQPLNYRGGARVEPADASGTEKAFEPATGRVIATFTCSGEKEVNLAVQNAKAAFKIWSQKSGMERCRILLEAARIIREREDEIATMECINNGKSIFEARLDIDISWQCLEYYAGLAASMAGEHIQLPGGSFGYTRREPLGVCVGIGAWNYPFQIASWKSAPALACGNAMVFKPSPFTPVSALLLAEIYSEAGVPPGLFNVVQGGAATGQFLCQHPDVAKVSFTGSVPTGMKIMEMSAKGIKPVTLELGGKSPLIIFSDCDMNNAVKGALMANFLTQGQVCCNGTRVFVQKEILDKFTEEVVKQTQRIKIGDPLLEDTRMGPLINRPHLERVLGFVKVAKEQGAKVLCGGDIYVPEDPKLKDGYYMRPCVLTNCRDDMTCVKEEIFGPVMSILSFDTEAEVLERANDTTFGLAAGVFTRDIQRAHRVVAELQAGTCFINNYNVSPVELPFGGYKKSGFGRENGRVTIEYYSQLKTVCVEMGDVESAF
# Chain of UniProt Q96G97 (Q96G97 whole entry, looked up): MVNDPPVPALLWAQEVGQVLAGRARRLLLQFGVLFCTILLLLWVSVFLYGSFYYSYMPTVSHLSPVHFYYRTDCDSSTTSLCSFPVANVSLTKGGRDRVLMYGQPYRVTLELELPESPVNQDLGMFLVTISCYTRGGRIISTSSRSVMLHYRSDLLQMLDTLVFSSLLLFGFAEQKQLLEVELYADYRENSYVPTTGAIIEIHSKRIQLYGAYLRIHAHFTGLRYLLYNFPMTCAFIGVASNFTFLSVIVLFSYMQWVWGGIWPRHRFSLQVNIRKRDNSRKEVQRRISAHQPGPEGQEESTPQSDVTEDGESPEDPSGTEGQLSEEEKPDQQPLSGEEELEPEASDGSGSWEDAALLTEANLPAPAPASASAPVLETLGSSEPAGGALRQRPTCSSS
# Chain of UniProt Q8NFV4 (Q8NFV4 whole entry, looked up): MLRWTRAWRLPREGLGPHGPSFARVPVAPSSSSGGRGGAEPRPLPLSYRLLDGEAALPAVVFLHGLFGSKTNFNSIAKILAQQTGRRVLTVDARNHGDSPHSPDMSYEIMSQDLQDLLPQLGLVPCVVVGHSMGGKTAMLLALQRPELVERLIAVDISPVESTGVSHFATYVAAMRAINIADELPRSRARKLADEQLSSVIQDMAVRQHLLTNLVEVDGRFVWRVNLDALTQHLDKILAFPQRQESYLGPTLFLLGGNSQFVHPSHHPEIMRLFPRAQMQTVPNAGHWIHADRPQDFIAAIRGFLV
# Chain of UniProt P05091 (P05091 whole entry, looked up): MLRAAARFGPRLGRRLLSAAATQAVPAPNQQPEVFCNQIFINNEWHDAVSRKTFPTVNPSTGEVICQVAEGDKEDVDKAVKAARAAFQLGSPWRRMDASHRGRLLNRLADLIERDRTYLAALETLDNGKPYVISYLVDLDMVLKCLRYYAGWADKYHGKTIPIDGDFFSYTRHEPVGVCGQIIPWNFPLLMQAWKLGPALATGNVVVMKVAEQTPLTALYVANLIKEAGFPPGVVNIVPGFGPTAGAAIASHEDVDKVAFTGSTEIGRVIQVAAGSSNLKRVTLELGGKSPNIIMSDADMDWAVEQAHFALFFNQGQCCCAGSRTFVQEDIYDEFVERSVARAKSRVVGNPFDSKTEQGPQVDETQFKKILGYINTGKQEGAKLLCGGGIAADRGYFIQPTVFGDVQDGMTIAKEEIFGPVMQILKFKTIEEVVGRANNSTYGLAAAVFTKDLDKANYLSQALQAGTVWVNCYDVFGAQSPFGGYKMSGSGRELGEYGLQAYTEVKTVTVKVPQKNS
# Chain of UniProt O14965 (O14965 whole entry, looked up): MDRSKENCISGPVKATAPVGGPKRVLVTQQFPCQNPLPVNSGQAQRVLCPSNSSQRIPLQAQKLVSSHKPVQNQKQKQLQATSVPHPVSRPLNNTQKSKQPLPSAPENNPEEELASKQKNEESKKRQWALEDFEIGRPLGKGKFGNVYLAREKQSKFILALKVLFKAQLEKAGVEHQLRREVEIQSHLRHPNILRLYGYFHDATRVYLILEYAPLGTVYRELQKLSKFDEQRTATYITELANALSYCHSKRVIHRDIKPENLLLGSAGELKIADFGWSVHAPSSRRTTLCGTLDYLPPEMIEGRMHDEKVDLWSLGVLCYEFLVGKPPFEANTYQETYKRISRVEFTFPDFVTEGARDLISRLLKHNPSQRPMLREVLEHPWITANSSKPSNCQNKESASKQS
# Chain of UniProt P00966 (P00966 whole entry, looked up): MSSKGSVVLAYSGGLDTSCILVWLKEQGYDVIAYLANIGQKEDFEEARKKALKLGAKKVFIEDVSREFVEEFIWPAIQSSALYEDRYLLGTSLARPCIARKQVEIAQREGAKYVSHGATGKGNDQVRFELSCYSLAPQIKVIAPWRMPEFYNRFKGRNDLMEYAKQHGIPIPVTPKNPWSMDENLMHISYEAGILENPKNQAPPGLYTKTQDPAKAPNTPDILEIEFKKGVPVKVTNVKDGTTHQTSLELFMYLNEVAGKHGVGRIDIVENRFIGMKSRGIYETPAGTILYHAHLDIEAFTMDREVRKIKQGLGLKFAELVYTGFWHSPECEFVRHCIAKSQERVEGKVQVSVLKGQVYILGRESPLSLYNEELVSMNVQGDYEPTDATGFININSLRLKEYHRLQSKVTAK
# Chain of UniProt Q9BUT1 (Q9BUT1 whole entry, looked up): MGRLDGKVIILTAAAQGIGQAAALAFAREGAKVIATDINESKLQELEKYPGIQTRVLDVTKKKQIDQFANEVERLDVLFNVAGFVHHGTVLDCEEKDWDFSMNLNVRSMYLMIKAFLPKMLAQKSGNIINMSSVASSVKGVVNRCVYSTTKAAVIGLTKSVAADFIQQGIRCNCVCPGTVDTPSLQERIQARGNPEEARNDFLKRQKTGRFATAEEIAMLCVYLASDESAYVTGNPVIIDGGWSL
# Chain of UniProt Q96F25 (Q96F25 whole entry, looked up): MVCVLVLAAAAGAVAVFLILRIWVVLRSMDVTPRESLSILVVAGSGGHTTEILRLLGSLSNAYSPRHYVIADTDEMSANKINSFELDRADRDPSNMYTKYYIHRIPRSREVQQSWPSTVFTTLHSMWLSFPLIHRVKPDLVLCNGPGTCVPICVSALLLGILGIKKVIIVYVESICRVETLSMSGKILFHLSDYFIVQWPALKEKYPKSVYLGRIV
# Chain of UniProt Q9UKU0 (Q9UKU0 whole entry, looked up): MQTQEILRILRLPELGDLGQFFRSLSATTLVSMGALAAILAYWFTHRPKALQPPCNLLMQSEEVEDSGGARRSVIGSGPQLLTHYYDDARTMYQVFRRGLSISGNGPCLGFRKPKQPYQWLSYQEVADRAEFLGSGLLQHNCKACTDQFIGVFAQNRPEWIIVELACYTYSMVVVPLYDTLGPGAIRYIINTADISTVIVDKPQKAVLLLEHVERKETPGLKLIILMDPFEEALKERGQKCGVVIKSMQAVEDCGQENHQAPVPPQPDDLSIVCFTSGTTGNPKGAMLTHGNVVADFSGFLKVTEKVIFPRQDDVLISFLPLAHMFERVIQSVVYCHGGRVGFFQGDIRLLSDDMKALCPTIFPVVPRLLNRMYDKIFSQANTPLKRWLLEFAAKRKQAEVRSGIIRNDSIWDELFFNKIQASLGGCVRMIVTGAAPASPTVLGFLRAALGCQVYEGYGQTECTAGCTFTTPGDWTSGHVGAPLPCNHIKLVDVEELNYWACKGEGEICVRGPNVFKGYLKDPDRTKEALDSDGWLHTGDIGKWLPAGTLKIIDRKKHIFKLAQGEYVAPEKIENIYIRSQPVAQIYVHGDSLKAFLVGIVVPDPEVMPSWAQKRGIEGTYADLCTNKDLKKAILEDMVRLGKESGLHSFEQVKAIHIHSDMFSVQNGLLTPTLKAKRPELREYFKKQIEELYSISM
# Chain of UniProt Q14CW9 (Q14CW9 whole entry, looked up): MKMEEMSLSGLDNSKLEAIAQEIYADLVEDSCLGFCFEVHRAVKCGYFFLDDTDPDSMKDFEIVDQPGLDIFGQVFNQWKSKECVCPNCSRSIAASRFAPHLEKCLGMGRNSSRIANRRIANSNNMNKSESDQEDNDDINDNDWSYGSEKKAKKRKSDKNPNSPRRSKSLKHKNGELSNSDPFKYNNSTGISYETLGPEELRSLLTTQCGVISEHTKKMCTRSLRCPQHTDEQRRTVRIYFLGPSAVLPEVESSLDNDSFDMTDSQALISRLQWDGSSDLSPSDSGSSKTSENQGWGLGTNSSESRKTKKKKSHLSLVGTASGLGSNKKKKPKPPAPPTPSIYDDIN
# Chain of UniProt Q04771 (Q04771 whole entry, looked up): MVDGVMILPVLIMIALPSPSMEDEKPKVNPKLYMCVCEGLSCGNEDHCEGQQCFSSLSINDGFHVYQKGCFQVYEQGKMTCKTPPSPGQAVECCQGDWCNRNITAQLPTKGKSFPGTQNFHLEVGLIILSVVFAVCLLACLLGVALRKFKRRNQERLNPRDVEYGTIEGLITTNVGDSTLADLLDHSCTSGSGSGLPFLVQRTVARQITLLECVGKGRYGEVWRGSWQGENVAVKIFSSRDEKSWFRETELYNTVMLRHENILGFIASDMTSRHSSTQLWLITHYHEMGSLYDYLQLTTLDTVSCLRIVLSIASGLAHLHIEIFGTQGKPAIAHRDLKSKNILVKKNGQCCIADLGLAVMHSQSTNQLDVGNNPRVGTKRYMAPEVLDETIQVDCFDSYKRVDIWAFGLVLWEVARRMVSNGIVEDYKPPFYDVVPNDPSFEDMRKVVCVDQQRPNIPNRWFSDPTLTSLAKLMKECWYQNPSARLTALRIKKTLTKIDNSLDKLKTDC
# Chain of UniProt P18846 (P18846 whole entry, looked up): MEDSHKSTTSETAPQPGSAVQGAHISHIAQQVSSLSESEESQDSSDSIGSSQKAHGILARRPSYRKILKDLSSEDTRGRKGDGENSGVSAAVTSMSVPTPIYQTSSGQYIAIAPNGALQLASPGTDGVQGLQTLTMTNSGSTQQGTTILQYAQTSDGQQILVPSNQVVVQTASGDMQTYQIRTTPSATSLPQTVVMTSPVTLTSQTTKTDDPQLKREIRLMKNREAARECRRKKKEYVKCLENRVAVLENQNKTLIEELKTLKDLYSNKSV
Target,log2 fold change (crizotinib),log2 fold change [1],log2 fold change [2],log2 fold change (duvelisib),log2 fold change (gandotinib),log2 fold change (tozasertib),log2 fold change [3],log2 fold change (doramapimod),log2 fold change (ispinesib),log2 fold change [4]
ABHD11 (UniProt Q8NFV4),0.149 (inactive),0.309 (active),0.057 (inactive),0.144 (inactive),0.389 (active),-0.039 (inactive),-0.003 (inactive),0.028 (inactive),0.029 (inactive),–
ACVR1 (UniProt Q04771),–,0.04 (inactive),0.642 (active),0.074 (inactive),0.109 (inactive),0.014 (inactive),-0.061 (inactive),–,–,0.38 (inactive)
ACTBL2 (UniProt Q562R1),–,-0.005 (inactive),–,-0.091 (inactive),-0.828 (inactive),–,-0.299 (inactive),–,-0.307 (inactive),-0.022 (inactive)
ATXN7L3 isoform 2 (UniProt Q14CW9),-0.043 (inactive),–,–,–,–,–,–,0.169 (inactive),-0.007 (inactive),0.001 (inactive)
ASS1 (UniProt P00966),–,0.017 (inactive),-0.079 (inactive),0.039 (inactive),-0.014 (inactive),-0.085 (inactive),-0.062 (inactive),–,-0.205 (inactive),0.033 (inactive)
ACSL6 isoform 1 (UniProt Q9UKU0),–,0.164 (inactive),–,-0.068 (inactive),-0.145 (inactive),-0.052 (inactive),0.157 (inactive),–,-0.198 (inactive),-0.055 (inactive)
AARSD1 (UniProt Q9BTE6),-0.036 (inactive),–,0.033 (inactive),-0.258 (inactive),–,–,0.026 (inactive),-0.096 (inactive),–,–
ADD2 isoform 9 (UniProt P35612),–,–,–,–,–,–,–,–,0.04 (inactive),-0.067 (inactive)
ANK2 (UniProt Q01484),0.062 (inactive),–,-0.005 (inactive),0.21 (inactive),-0.092 (inactive),0.011 (inactive),0.089 (inactive),0.055 (inactive),-0.188 (inactive),0.066 (inactive)
AURKA (UniProt O14965),–,-0.251 (inactive),0.066 (inactive),-0.058 (inactive),1.01 (active),–,-0.013 (inactive),0.051 (inactive),-0.107 (inactive),0.198 (inactive)
BSCL2 isoform 4 (UniProt Q96G97),–,0.05 (inactive),-0.007 (inactive),0.129 (inactive),-0.086 (inactive),0.008 (inactive),0.111 (inactive),–,–,–
ARHGAP25 isoform 4 (UniProt P42331),–,-0.066 (inactive),0.309 (inactive),-0.067 (inactive),-0.056 (inactive),0.111 (inactive),0.299 (inactive),–,–,–
BTBD6 (UniProt Q96KE9),–,0.033 (inactive),-0.308 (inactive),0.125 (inactive),0.64 (inactive),-0.105 (inactive),-0.061 (inactive),–,0.209 (inactive),0.117 (inactive)
BRD4 (UniProt O60885),–,0.288 (inactive),-0.009 (inactive),0.207 (inactive),-0.034 (inactive),0.033 (inactive),-0.044 (inactive),–,-0.022 (inactive),0.081 (inactive)
AUNIP isoform 2 (UniProt Q9H7T9),–,–,-0.007 (inactive),0.157 (inactive),–,-0.203 (inactive),0.056 (inactive),–,–,0.117 (inactive)
AZI2 (UniProt Q9H6S1),–,–,–,–,–,0.329 (inactive),–,–,-0.019 (inactive),0.074 (inactive)
ATF1 (UniProt P18846),–,0.017 (inactive),0.073 (inactive),–,0.067 (inactive),0.113 (inactive),–,–,–,-0.004 (inactive)
AKNA (UniProt Q7Z591),–,–,-0.02 (inactive),–,–,–,–,–,–,-0.015 (inactive)
ALDH9A1 (UniProt P49189),–,0.061 (inactive),-0.116 (inactive),0.002 (inactive),0.356 (active),-0.052 (inactive),0.045 (inactive),–,-0.243 (inactive),0.084 (inactive)
"BRAF, A0A2R8Y8E0",0.262 (inactive),–,–,–,–,0.248 (inactive),–,-0.757 (active),-0.223 (inactive),–
BRMS1 (UniProt Q9HCU9),–,-0.034 (inactive),–,0.049 (inactive),-0.174 (inactive),-0.094 (inactive),-0.046 (inactive),–,–,–
ALG14 (UniProt Q96F25),-0.034 (inactive),-0.117 (inactive),-0.042 (inactive),0.01 (inactive),-0.798 (active),-0.134 (inactive),-0.002 (inactive),-0.038 (inactive),-0.018 (inactive),–
ALDH2 isoform 2 (UniProt P05091),–,0.244 (inactive),–,–,-0.027 (inactive),-0.224 (inactive),–,–,-0.214 (inactive),0.209 (inactive)
ACTR3B (UniProt Q9P1U1),-0.005 (inactive),–,–,–,0.024 (inactive),-0.02 (inactive),–,0.158 (inactive),-0.069 (inactive),–
BAP18 isoform 3 (UniProt Q8IXM2),–,–,–,–,0.147 (inactive),0.012 (inactive),–,–,–,–
AP2S1 (UniProt M0QZ21),–,–,–,–,–,-0.253 (inactive),–,–,–,–
BDH2 (UniProt Q9BUT1),0.243 (inactive),–,-0.215 (inactive),-0.01 (inactive),0.011 (inactive),–,0.067 (inactive),-0.053 (inactive),0.053 (inactive),0.035 (inactive)

# From the supplement of paper PMC10849652
